# Assay results as given in the supplement of paper PMC6555819.
# Tests used:
# Test in all cases: PBM binding z-score (relative to random genomic background probes); higher = stronger binding; sequences stand for … in GC…GCGATTGACAGCGTAGAATGAAGG
# [1] = tested on: FXR:RXRa (NR concentration 270 nM, RXRa partner concentration 90 nM)
# Method in brief: (§1)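 Ligand-free nuclear receptor dimers were bound for 1 h to custom Agilent 4×180K protein-binding microarrays. Detection used antibodies against each partner (one per run). Binding z-scores rest on regression-normalized fluorescence, with random background probes as the reference.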
# [2] = tested on: LXRa:RXRa (NR concentration 270 nM, RXRa partner concentration 90 nM)
# Method in brief: as §1
# [3] = tested on: LXRa homodimer (NR concentration 270 nM)
# Method in brief: as §1
# [4] = tested on: LXRb:RXRa (NR concentration 270 nM, RXRa partner concentration 90 nM)
# Method in brief: as §1
# [5] = tested on: LXRb homodimer (NR concentration 270 nM)
# Method in brief: as §1
# [6] = tested on: PPARa:RXRa (NR concentration 270 nM, RXRa partner concentration 90 nM)
# Method in brief: as §1
# [7] = tested on: PPARg:RXRa (NR concentration 180 nM, RXRa partner concentration 90 nM)
# Method in brief: as §1
# [8] = tested on: PPARg:RXRa 270nM:90nM, anti-RXR (NR concentration 270 nM, RXRa partner concentration 90 nM)
# Method in brief: as §1
# [9] = tested on: PPARg:RXRa 30nM:10nM, anti-RXR (NR concentration 30 nM, RXRa partner concentration 10 nM)
# Method in brief: as §1
# [10] = tested on: PPARg:RXRa 90nM:30nM, anti-RXR (NR concentration 90 nM, RXRa partner concentration 30 nM)
# Method in brief: as §1
# [11] = tested on: PPARg:RXRa DBDmut IVT, anti-RXR (DBD mutation: RXRa K156A/R161A, NR concentration 270 nM, RXRa partner concentration 90 nM)
# Method in brief: as §1
# [12] = tested on: PPARg:RXRa IVT, anti-PPARg (NR concentration 270 nM, RXRa partner concentration 90 nM)
# Method in brief: as §1
# [13] = tested on: PPARg DBDmut:RXRa IVT, anti-PPARg (DBD mutation: PPARg1 K132A/R137A, NR concentration 270 nM, RXRa partner concentration 90 nM)
# Method in brief: as §1
# [14] = tested on: PPARg DBDmut IVT, anti-PPARg (DBD mutation: PPARg1 K132A/R137A, NR concentration 270 nM)
# Method in brief: as §1
# [15] = tested on: PPARg homodimer (NR concentration 180 nM)
# Method in brief: as §1
# [16] = tested on: PXR:RXRa (NR concentration 270 nM, RXRa partner concentration 90 nM)
# Method in brief: as §1
# [17] = tested on: PXR homodimer (NR concentration 270 nM)
# Method in brief: as §1
# [18] = tested on: RARa:RXR (NR concentration 270 nM, RXRa partner concentration 90 nM)
# Method in brief: as §1
# [19] = tested on: RARa homodimer (NR concentration 270 nM)
# Method in brief: as §1
# [20] = tested on: RARb:RXRa (NR concentration 270 nM, RXRa partner concentration 90 nM)
# Method in brief: as §1
Sequence,PBM binding z-score [1],PBM binding z-score [2],PBM binding z-score [3],PBM binding z-score [4],PBM binding z-score [5],PBM binding z-score [6],PBM binding z-score [7],PBM binding z-score [8],PBM binding z-score [9],PBM binding z-score [10],PBM binding z-score [11],PBM binding z-score [12],PBM binding z-score [13],PBM binding z-score [14],PBM binding z-score [15],PBM binding z-score [16],PBM binding z-score [17],PBM binding z-score [18],PBM binding z-score [19],PBM binding z-score [20]
TCTTGTAGATCAACAGGAGGTAAAGAAAGATCGA,-0.194,-0.0725,-0.569,-0.104,-0.41,0.461,0.106,1.19,2.4,1.96,1.4,0.479,0.613,0.824,-0.233,0.0383,-0.784,-0.044,-0.132,-0.124
TAGCCTAGGTCAGATCGGGCCAGAATACGCTATA,1.65,1.06,-0.312,0.942,-0.714,1.79,0.869,0.835,-0.187,0.398,0.095,1.57,-0.542,-0.739,0.124,0.946,-0.549,1.87,-0.627,2.93
GCTTACGGGTCAAAGATTATAGCATGAATAGAAT,5.74,3.66,-0.0414,3.8,0.557,5.34,6.3,6.09,3.92,5.77,3.85,3.76,1.41,1.16,1.35,3.23,-0.0668,4.47,0.373,3.39
GGAACGAGGGCAAAGTTGATCGCATCTGTCGACG,1.11,0.829,-0.561,0.545,-0.311,3.82,6.68,6.95,5.94,7.29,3.98,4.13,-0.0459,-0.518,0.458,0.924,0.152,1.42,-0.502,2.32
AGTCAAAGTTCATCTAGGTAACGTAGGATATGCT,6.48,6.18,5.41,3.66,1.7,4.7,6.41,6.28,3.31,5.55,1.16,3.96,1.76,1.26,2.37,5.12,7.16,3.89,1.67,4.85
ATATGTAGGTTGTCGGGTCATTCAGTTTGCGCAT,2.12,2.15,1.45,2.65,0.953,3.6,2.89,3.27,1.09,2.63,4.37,4.47,1.87,1.67,2.56,3.63,8.53,3.15,1.78,2.08
AGTCAAAGTTCACTAGGTAACCTAAGATTCAGCT,5.37,5.38,3.76,3.3,1.13,4.71,7.18,6.5,4,5.96,3.06,5.17,0.689,0.943,2.98,4.37,4.07,3.78,1.73,4.7
CCTACTGGGCCACGAAAAGTCATTGATTCAGTGA,-0.198,-0.0823,-0.286,-0.375,-0.772,0.98,1.63,1.67,0.153,0.689,5.95,5.51,-0.0211,-0.417,0.0392,-0.419,-0.579,-0.211,-0.346,0.629
